Our source for the max activation and Potency values is PubChem BioAssay (Tox21).

Values joined by “and” are separate entries in the source; they are usually repeats but may differ in a detail not shown here. Equal values may be shown once. Inconclusive results are not listed. Unmarked numbers belong to inactive results. Active and inactive are the calls of the source. Calls follow the shape of the dose curve; as a rule, active = well fitted activation curve with a large enough effect in the repeat runs; inconclusive = weak or mixed curves; inactive = no such curve, though single readings can be large or run the other way.
% is scaled to controls: 0 for no effect and ±100 for the full control effect; potency is read from the fitted curve at half-maximal effect.

Sequence of Nuclear receptor subfamily 1 group I member 2 (Rattus norvegicus) (Q9R1A7 whole entry, looked up): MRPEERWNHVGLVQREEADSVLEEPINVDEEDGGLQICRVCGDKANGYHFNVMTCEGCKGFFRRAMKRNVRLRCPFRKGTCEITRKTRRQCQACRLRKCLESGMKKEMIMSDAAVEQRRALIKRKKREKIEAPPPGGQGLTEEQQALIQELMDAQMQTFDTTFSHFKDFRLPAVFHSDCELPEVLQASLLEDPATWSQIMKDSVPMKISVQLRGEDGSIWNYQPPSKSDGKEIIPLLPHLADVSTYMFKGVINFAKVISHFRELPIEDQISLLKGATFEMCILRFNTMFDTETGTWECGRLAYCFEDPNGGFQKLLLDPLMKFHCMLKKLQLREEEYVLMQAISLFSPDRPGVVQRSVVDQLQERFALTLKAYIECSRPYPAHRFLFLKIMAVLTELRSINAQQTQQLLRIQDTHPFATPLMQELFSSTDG

This test deals with Nuclear receptor subfamily 1 group I member 2 (Rattus norvegicus) (UniProt Q9R1A7). The test can be described thus: Rat pregnane X receptor (rPXR) activation by small molecules, qHTS assay (AID 1346983). Also: nearly all actives have a fitted effect of over 20% in size. The note with it: rPXR luciferase reporter cells, One-Glo luminescence, 24 h; max activation: active compounds read high. The text has this:
National Center for Advancing Translational Sciences [NCATS] NIH Chemical Genomics Center [NCGC] U.S. Environmental Protection Agency [EPA] National Institutes of Environmental Health Sciences [NIEHS] National Toxicology Program [NTP] Assay overview: The Pregnane X receptor (PXR), a ligand activated nuclear receptor plays a critical role in the regulation of genes involved in drug metabolism and transporters. PXR binds xenobiotics and when compounds interact with PXR produces enhanced expression of CYP3A genes. In humans PXR activation and CYP3A4 induction can be problematic due to their interactions with co-medicated drugs and decrease their efficacy or increase their own metabolism. However, there are known species-specific differences with regard to PXR activation that should be taken into account when animal PXR data are extrapolated to humans. A cell based rat PXR (rPXR) assay (developed by Puracyp, Inc., CA) was used to assess the activation of rPXR.
Assay Protocol Summary: rPXR cells were dispensed at 2,000 per well in 5uL of assay medium into white, solid-bottom 1536-well plates using a Multidrop Combi dispenser (Thermo Scientific). The assay plates were incubated at 37 C for 5hr before transferring 23 nL of test compounds dissolved in DMSO and positive control via Pintool station (Wako). The assay plates were incubated at 37 C for 24 hr. Then 5ul One-Glo assay reagent (Promega) was added to each plate by a Flying Reagent Dispenser (FRD, Aurora Discovery) and following 30 min incubation at room temperature, luciferase activity was quantified on a ViewLux plate reader (Perkin Elmer).
On the technique in general: Quantitative high-throughput screening tests each substance at several concentrations.
Regarding `CCC(=O)O[C@@](Cc1ccccc1)(c1ccccc1)[C@@H](C)CN(C)C`, the max activation was 0.731%.

As for `NCC[C@H](O)C(=O)N[C@@H]1C[C@H](N)[C@@H](O[C@H]2O[C@H](CN)[C@@H](O)[C@H](O)[C@H]2N)[C@H](O[C@@H]2O[C@H](CO)[C@@H](O)[C@H]2O)[C@H]1O`, the max activation was -1.3%.

As to `CCCCCCCCCC(=O)O[C@H]1CC[C@H]2[C@@H]3CCC4=CC(=O)CC[C@]4(C)[C@H]3CC[C@]12C`, the max activation was -1.38%.

Turning to `CN1[C@@H]2CC[C@H]1CC(OC1c3ccccc3CCc3ccccc31)C2` (stereo not given in full), the max activation is -2.13%.

`[H+].[H+].[Hg+2].[O-]B([O-])[O-].[c-]1ccccc1`: the max activation is -22%.

Consider `CCCCCc1cc(O)c2c(c1)OC(C)(C)[C@@H]1CCC(C)=C[C@@H]21`, for which the max activation was -3.2%.

As to `COc1ccc2c3c1O[C@H]1[C@@H](O)C=C[C@H]4[C@@H](C2)NCC[C@@]341`, the max activation is -0.689%.

With `Cc1nnc2n1-c1ccc(Cl)cc1C(c1ccccc1)=NC2`, the max activation was -0.769%.

In the case of `CCN(CC)CCO[C@H]1CC[C@@]2(C)C(=CC[C@@H]3[C@@H]2CC[C@]2(C)C(=O)CC[C@@H]32)C1`, the max activation was 3.39%.

Turning to `CNC(=O)Oc1ccccc1C(=O)Nc1ccccc1`, the max activation was -3.26%.

With `CC(=O)[C@H]1CC[C@H]2[C@@H]3CC[C@@H]4C[C@H](O)CC[C@]4(C)[C@H]3CC[C@]12C`, the max activation is 6.21%.

`C[C@]12CC[C@H]3[C@@H](CCC4=C(Cl)C(=O)CC[C@@]43C)[C@@H]1CC[C@@H]2O`: the max activation is -0.226%.

On to `C/C(=C\c1csc(C)n1)[C@@H]1C[C@@H]2O[C@]2(C)CCC[C@H](C)[C@H](O)[C@@H](C)C(=O)C(C)(C)[C@@H](O)CC(=O)O1`, for which the Potency was 10 µM (active).

`O=C(OCCN1CCCCC1)C(O)(c1ccccc1)c1ccccc1`: the max activation is -1.73%.

For the compound `CCC1(CC)C(=O)NC(=O)N(C)C1=O`, the max activation was -3.02%.

Turning to `CN1CCCC(=C(c2cccs2)c2cccs2)C1`, the max activation is -1%.

With `CN(C)CCCCCCN(C)C` (tested in a mixture with another compound), the max activation was -5.32%.

Turning to `Clc1ccc2c(c1)C(c1ccccc1)=NCc1nncn1-2`, the max activation is -10.5%.

In the case of `COc1ccc(OC)c([C@@H](O)[C@H](C)N)c1`, the max activation was -3.61%.

Take `CC1(C)[C@H](C=C(Cl)Cl)[C@H]1C(=O)OCc1c(F)c(F)cc(F)c1F`: the max activation was 4.71%.

As to `Oc1cc[c]([Hg][Cl])cc1`, the max activation was -21.4%.

For the compound `O=C(C[C@@H]1NCCC[C@H]1O)Cn1cnc2cc(Br)c(Cl)cc2c1=O`, the max activation was 5.28%.

Take `CC(C)NC(C)Cc1ccc(I)cc1` (stereo not given): the max activation is -3.06%.

Take `CCCC(C)C1(CC)C(=O)NC(=O)NC1=O` (stereo not given): the max activation is -2.06%.

As for `CC(Cc1ccccc1)NC=O` (stereo not given), the max activation is 0.0916%.

Take `CCC1(C)CC(=O)NC(=O)C1`: the max activation was 0.0054%.

In the case of `CCCCCN(C)CCC(O)(P(=O)(O)O)P(=O)(O)O`, the max activation is -1.96%.

As to `CC[C@H]1[C@@H]2C[C@H]3[C@@H]4N(C)c5ccccc5[C@]45C[C@@H](C2[C@H]5O)N3[C@@H]1O` (stereo not given in full), the max activation was 0.0648%.

On to `CN=C1CN(O)C(c2ccccc2)=c2cc(Cl)ccc2=N1`, for which the max activation is -1.86% and 4.26%.

Turning to `CC(=O)O[C@H]1CC[C@H]2[C@@H]3CCC4=CC(=O)CCC4=C3C=C[C@]12C`, the max activation is -1.98%.

For `C[C@]12C=CC(=O)C=C1CC[C@@H]1[C@@H]2CC[C@]2(C)OC(=O)CC[C@@H]12`, the max activation is -1.12%.

On to `C[C@]12CC[C@H]3[C@@H](CCC4=CC(=O)CC[C@@]43C)[C@@H]1CC[C@H]2O`, for which the max activation is -0.613%.

For `O[C@H]1[C@H]2[C@H](O)CCCN2C[C@H]1O`, the max activation was -2.82%.

On to `C[C@]12N[C@H](Cc3ccccc31)c1ccccc12`, for which the max activation was -5.86%.

For `CN1c2ccccc2C(NCCCCCCC(=O)O)c2ccc(Cl)cc2S1(=O)=O` (stereo not given), the max activation is -2.51%.

As for `C=CCN1CC[C@]23c4c5ccc(O)c4O[C@H]2[C@@H](O)C=C[C@H]3[C@H]1C5`, the max activation is -1.77%.

`[S]=[Sb](=[S])[S][Sb](=[S])=[S]`: the max activation was -0.774%.

Turning to `CCC(=O)O[C@]1(c2ccccc2)CCN(C)C[C@H]1C`, the max activation was -0.104%.

With `C[C@@H](Cc1ccccc1)N(C)C`, the max activation was -2.61%.

Take `[2H]C([2H])([2H])[C@H](N)Cc1ccccc1`: the max activation is -6.9%.
